Results filed as inconclusive are left out. Entries that show only a call come without a potency. Active and inactive are the calls of the source. Calls come from the whole dose curve; as a rule, active = well fitted inhibition curve with a large enough effect; inconclusive = small, poorly fitted or top-dose-only effect; inactive = no such curve, though single readings can be large or run the other way. Positions of bridges follow the written chain, without caps; N, C: chain ends. Non-standard residues stand in square brackets, D forms with d. Residues, ends and D or L forms follow the SMILES beside them. *: point of attachment. X1 = CCC(C)C(N)C1=NC(C(=O)*)CS1; dOrn = NCCC[C@@H](N)C(=O)O
Potency is the fitted concentration of half-maximal effect.

The first test deals with Retinaldehyde dehydrogenase 3 (Homo sapiens) (UniProt P47895). The test is described as follows: qHTS for Inhibitors of the Aldehyde Dehydrogenase Family (ALDH1A3) Confirmatory screens (AID 2061311). Note: nearly all actives have a fitted effect of over 60% in size. Conditions: ALDH inhibition qHTS; series mostly up to 46 µM. Background: In qHTS, concentration-response curves come from the screen itself.
For the compound `CC1(NC(=O)c2ccc(C#Cc3cccc(F)c3)cn2)COC1`, the Potency result was “inactive”.

For the compound `O=C(O)c1cn(C2CC2)c2cc(N3C[C@@H]4C[C@H]3CN4)c(F)cc2c1=O`, the Potency entry is “inactive”.

For the compound `CCCCNC(=O)[C@@H]1Cc2ccccc2N1C(=O)[C@@H](N)CC`, the Potency entry was “inactive”.

In the case of `CCOC(=O)C1=C(N)Oc2ccc(Cl)cc2C1C(C#N)C(=O)OCC` (centres undefined), the Potency is 12.7 µM (active).

Take `CCOC(=O)c1cccc(CNc2ccc(N(C)C(=O)Nc3ccccc3)cc2)c1`: the Potency entry is “inactive”.

Take `COCCN(C(=O)c1cc(OC)c(OC)c(OC)c1)c1nc(-c2ccccc2)cs1`: the Potency entry is “inactive”.

`C=CC(=O)N1CCN(C(=O)CNc2cc(-c3ccccc3Cl)c(Cl)cc2OC)CC1`: the Potency entry was “inactive”.

With `COC(=O)N1CCN(Cc2cccc(NC(=O)Nc3ccc(C)nc3)c2F)CC1`, the Potency entry was “inactive”.

Regarding `COC(=O)c1ccc(O[C@@H]2O[C@H](CO)[C@@H](O)[C@H](O)[C@H]2O)c(OC)c1`, the Potency is 17.5 µM (active).

For the compound `COc1ccnc(CCc2nc3ncccc3[nH]2)c1`, the Potency entry was “inactive”.

For the compound `COc1ccc(CCO[C@@H]2CCCC[C@H]2N2CC[C@@H](O)C2)cc1OC`, the Potency result was “inactive”.

Regarding `CC1(C)CCC2(C(=O)OC3OC(CO)C(O)C(O)C3O)CCC3(C)C(=CCC4C5(C)CCC(O)C(C)(C(=O)O)C5CCC43C)C2C1O` (centres undefined), the Potency entry is “inactive”.

With `Cn1cc(Nc2cnccc2C(=O)O)c2cccnc21`, the Potency result is “inactive”.

As for `O=C(CCCCCCC(=O)Nc1ccccc1)NO`, the Potency result is “inactive”.

With `CCOC(=O)C1=C(N)Oc2ccc(Br)cc2C1C(C#N)C(=O)OCC` (centres undefined), the Potency is 11.3 µM (active).

In the case of `COc1ccc(NC(=O)c2ccc(-c3ccc(C(N)=O)cc3C)cc2)cc1N1CCN(C)CC1`, the Potency result is “inactive”.

Consider `CC(C)(C)Nc1nc(Nc2ccc(C(N)=O)cc2)cc(N)c1C#N`, for which the Potency was 15.8 µM (active).

For the compound `Cc1ccccc1C#Cc1ccc(CCC(=O)O)cc1`, the Potency was 10.1 µM (active).

The next test has the same target. Kind of test: qHTS for Inhibitors of the Aldehyde Dehydrogenase Family (ALDH1A3) Validation screen (AID 2061312). Note: nearly all actives have a fitted effect of over 45% in size. Conditions: ALDH1A3 enzyme inhibition qHTS validation, fluorescence; series mostly up to 84.7 µM.
`CCC(C)C(N)C1=NC(C(=O)N[C@@H](CC(C)C)C(=O)N[C@H](CCC(=O)O)C(=O)N[C@H](C(=O)N[C@H]2CCCCNC(=O)[C@H](CC(N)=O)NC(=O)[C@@H](CC(=O)O)NC(=O)[C@H](Cc3cnc[nH]3)NC(=O)[C@@H](Cc3ccccc3)NC(=O)[C@H]([C@@H](C)CC)NC(=O)[C@@H](CCCN)NC2=O)[C@@H](C)CC)CS1` (some centres undefined) (X1-L[dE]IK[dOrn]I[dF]H[dD]N; lactam 4-C): the Potency entry is “inactive”.

In the case of `CO/N=C(/C(=O)N[C@@H]1C(=O)N2C(C(=O)O)=C(Cn3ccc(=N)n3CCO)CS[C@H]12)c1csc(N)n1`, the Potency result was “inactive”.

Take `CC(=O)NC(C)c1cnc(-c2cnc(Oc3ccc(OC(C)C)cc3)s2)s1` (centres undefined): the Potency entry was “inactive”.

Turning to `O=C(Nc1ccccc1)N1CCN(Cc2ccc3ccccc3n2)CC1`, the Potency result is “inactive”.

On to `N[C@@H](CCNCc1ccc(Cl)cc1)C(=O)N1CCCCC1`, for which the Potency result is “inactive”.

In the case of `CC1(NC(=O)c2ccc(C#Cc3cccc(F)c3)cn2)COC1`, the Potency entry is “inactive”.

Turning to `CCOC(=O)C1=C(N)Oc2ccc(Cl)cc2C1C(C#N)C(=O)OCC` (centres undefined), the Potency result was “inactive”.

For `C=CC(=O)N1CCN(C(=O)CNc2cc(-c3ccccc3Cl)c(Cl)cc2OC)CC1`, the Potency result was “inactive”.

Consider `COC(=O)N1CCN(Cc2cccc(NC(=O)Nc3ccc(C)nc3)c2F)CC1`, for which the Potency entry was “inactive”.

In the case of `O=C(CCCCCCC(=O)Nc1ccccc1)NO`, the Potency was 22.4 µM (active).

Consider `CCOC(=O)C1=C(N)Oc2ccc(Br)cc2C1C(C#N)C(=O)OCC` (centres undefined), for which the Potency result was “inactive”.

On to `COc1ccc(NC(=O)c2ccc(-c3ccc(C(N)=O)cc3C)cc2)cc1N1CCN(C)CC1`, for which the Potency entry was “inactive”.

With `CC(C)(C)Nc1nc(Nc2ccc(C(N)=O)cc2)cc(N)c1C#N`, the Potency result was “inactive”.

Take `Cc1ccccc1C#Cc1ccc(CCC(=O)O)cc1`: the Potency entry is “inactive”.

Another test concerns the target Retinal dehydrogenase 2 (Homo sapiens) (UniProt O94788). Kind of test: qHTS for Inhibitors of the Aldehyde Dehydrogenase Family (ALDH1A2) Confirmation screens (AID 2061314). Note: nearly all actives have a fitted effect of over 65% in size. The following applies: ALDH1A2 enzyme inhibition qHTS confirmation; series mostly up to 45.9 µM.
In the case of `Cc1nnc(-c2sc(NC(=O)[C@H](C(C)C)n3c(=O)[nH]c4ccccc4c3=O)nc2C)o1`, the Potency entry was “inactive”.

Consider `CCCN(CCN1CCN(c2ccccc2OC)CC1)C1CCc2ncsc2C1` (centres undefined), for which the Potency result was “inactive”.

As to `CCC(C)C(N)C1=NC(C(=O)N[C@@H](CC(C)C)C(=O)N[C@H](CCC(=O)O)C(=O)N[C@H](C(=O)N[C@H]2CCCCNC(=O)[C@H](CC(N)=O)NC(=O)[C@@H](CC(=O)O)NC(=O)[C@H](Cc3cnc[nH]3)NC(=O)[C@@H](Cc3ccccc3)NC(=O)[C@H]([C@@H](C)CC)NC(=O)[C@@H](CCCN)NC2=O)[C@@H](C)CC)CS1` (some centres undefined) (X1-L[dE]IK[dOrn]I[dF]H[dD]N; lactam 4-C), the Potency is 11.3 µM (active).

For `O=C(O)c1cnn(-c2nc3cc(OC(F)(F)F)c(Cl)cc3[nH]2)c1`, the Potency result was “inactive”.

Consider `CO/N=C(/C(=O)N[C@@H]1C(=O)N2C(C(=O)O)=C(Cn3ccc(=N)n3CCO)CS[C@H]12)c1csc(N)n1`, for which the Potency result is “inactive”.

Consider `C=CC(=O)Nc1cccc(Nc2nc(Nc3ccc(Oc4ccnc(C(=O)NC)c4)cc3)ncc2F)c1`, for which the Potency entry is “inactive”.

Regarding `Oc1ccc(Nc2nc(-c3ccc(Cl)cc3)cs2)cc1`, the Potency result is “inactive”.

As to `CC(=O)NC(C)c1cnc(-c2cnc(Oc3ccc(OC(C)C)cc3)s2)s1` (centres undefined), the Potency result is “inactive”.

With `Clc1ncoc1-c1c[nH]c2ccccc12`, the Potency entry was “inactive”.

Regarding `O=C(Nc1ccccc1)N1CCN(Cc2ccc3ccccc3n2)CC1`, the Potency entry was “inactive”.

With `N[C@@H](CCNCc1ccc(Cl)cc1)C(=O)N1CCCCC1`, the Potency entry was “inactive”.

Take `O=C(C1CCCCC1)N(CCN1CCN(c2ccccc2O)CC1)c1ccccn1`: the Potency result was “inactive”.

In the case of `COc1ccc(-c2ccn(CC[C@](C)(C(=O)NO)S(C)(=O)=O)c(=O)c2)c(F)c1`, the Potency was 5.65 µM (active).

On to `CC1(NC(=O)c2ccc(C#Cc3cccc(F)c3)cn2)COC1`, for which the Potency entry was “inactive”.

For `O=C(O)c1cn(C2CC2)c2cc(N3C[C@@H]4C[C@H]3CN4)c(F)cc2c1=O`, the Potency entry was “inactive”.

Take `CCCCNC(=O)[C@@H]1Cc2ccccc2N1C(=O)[C@@H](N)CC`: the Potency entry was “inactive”.

For the compound `Cn1cnc(-c2nccc3c(=O)[nH]c(OCCCC(F)(F)F)nc23)c1`, the Potency result is “inactive”.

As to `CCOC(=O)c1cccc(CNc2ccc(N(C)C(=O)Nc3ccccc3)cc2)c1`, the Potency entry was “inactive”.

Consider `COCCN(C(=O)c1cc(OC)c(OC)c(OC)c1)c1nc(-c2ccccc2)cs1`, for which the Potency entry is “inactive”.

For `COC(=O)N1CCN(Cc2cccc(NC(=O)Nc3ccc(C)nc3)c2F)CC1`, the Potency result was “inactive”.

With `COc1ccnc(CCc2nc3ncccc3[nH]2)c1`, the Potency result is “inactive”.

With `COc1ccc(CCO[C@@H]2CCCC[C@H]2N2CC[C@@H](O)C2)cc1OC`, the Potency entry is “inactive”.

`CC1(C)CCC2(C(=O)OC3OC(CO)C(O)C(O)C3O)CCC3(C)C(=CCC4C5(C)CCC(O)C(C)(C(=O)O)C5CCC43C)C2C1O` (centres undefined): the Potency result is “inactive”.

On to `Cn1cc(Nc2cnccc2C(=O)O)c2cccnc21`, for which the Potency result was “inactive”.

As for `O=C(CCCCCCC(=O)Nc1ccccc1)NO`, the Potency entry was “inactive”.

Consider `CC(C)(C)Nc1nc(Nc2ccc(C(N)=O)cc2)cc(N)c1C#N`, for which the Potency is 3.57 µM (active).

As to `Cc1ccccc1C#Cc1ccc(CCC(=O)O)cc1`, the Potency entry is “inactive”.
